# FMDV inh: High Throughput Screening for Foot and Mouth Disease Virus Antivirals | actives 1.2% (n = 410,000) | Potency, µM (highest dose often 57.9 µM), inactives show at the highest dose activity change, negative = inhibition, hits mostly inhibitors | AID 1159524, 2015 | FMDV antiviral cell-based qHTS; calls by dose curve; tested in HEK293T cells; further: read-out not given here; potency means the concentration at half of the fitted maximal effect; nearly all actives have a fitted effect of over 45% in size
# AmpC inh detg: qHTS Inhibitors of AmpC Beta-Lactamase (assay with detergent). AID 485294, 2010. AmpC hydrolysis of nitrocefin, absorbance 480 nm, 0.01% Triton. actives 0.041% (n = 370,000). P00811. Potency, µM (top dose mostly 114 µM), for inactives: at the top dose activity change, negative = inhibition, most hits filed as inhibitors;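 further: potency means the concentration at half of the fitted maximal effect; 0% = no-compound wells and -100% = no-enzyme wells; nearly all actives have a fitted effect of over 25% in size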
# Target sequence (P00811 whole entry, looked up): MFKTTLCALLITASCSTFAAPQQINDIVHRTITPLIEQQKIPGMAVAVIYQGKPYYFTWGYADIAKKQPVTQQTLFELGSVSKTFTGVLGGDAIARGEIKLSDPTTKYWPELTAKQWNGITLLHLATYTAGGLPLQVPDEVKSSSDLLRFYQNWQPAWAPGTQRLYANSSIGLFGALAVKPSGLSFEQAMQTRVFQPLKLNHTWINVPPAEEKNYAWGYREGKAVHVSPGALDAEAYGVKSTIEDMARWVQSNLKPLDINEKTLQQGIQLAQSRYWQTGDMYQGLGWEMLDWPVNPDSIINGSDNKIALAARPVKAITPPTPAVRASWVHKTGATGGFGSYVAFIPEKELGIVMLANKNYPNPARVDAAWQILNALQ
#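 AmpC (5.3 nM in the dispensed reagent) in 20 mM phosphate pH 7.0 with 0.01% (detergent screen) or 0.0001% Triton X-100 was preincubated with compounds for 15 min at room temperature. Nitrocefin was then added from an 800 uM solution, and hydrolysis was followed at 480 nm.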
# HCV inhibitor: qHTS Assay for Inhibitors of Hepatitis C Virus (HCV); AID 651820, 2012; Potency, µM (highest dose often 41.8 µM), for the others: at the top dose activity change, negative = inhibition, hits mostly inhibitors; actives 3.4% (n = 340,000); Huh7.5.1 HCVcc-Cre infection, luciferase reporter, 44 h; further: potency means the concentration at half of the fitted maximal effect
#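 Luciferase read-out (15 sec integration) after a 15 min room-temperature substrate step quantifies HCVcc-Cre infection. Cells, 1,000 per well, had compound added 4 h post-plating, then virus at ~0.5 moi, and were cultured 44 h.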
# AmpC inh no detg: qHTS Inhibitors of AmpC Beta-Lactamase (assay without detergent); P00811; AmpC nitrocefin hydrolysis, absorbance 480 nm, 0.0001% Triton; Potency, µM (doses to about 57.1 µM), for the others: top-dose activity change, negative = inhibition, usual class: inhibitors; actives 0.52% (n = 330,000);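 further: potency means the concentration at half of the fitted maximal effect; plate controls were no compound for no effect and no enzyme for full effect; nearly all actives have a fitted effect of over 20% in size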
#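 AmpC (5.3 nM in the dispensed reagent) in 20 mM phosphate pH 7.0 with 0.01% (detergent screen) or 0.0001% Triton X-100 was preincubated with compounds for 15 min at room temperature. Nitrocefin was then added from an 800 uM solution, and hydrolysis was followed at 480 nm.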
# HCMV antiviral: qHTS Assay for inhibitors of the human cytomegalovirus (HCMV); activity change, negative = inhibition, % at 57.5 µM; actives 4.5% (n = 410,000); HFF cells, HCMV-luciferase reporter, 72 h; stronger effect = lower value; in the data active means activity change below about -60%; inconclusive means no clear call, values can overlap the other calls; inactive means above about -39%
#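 Human foreskin fibroblasts infected with luciferase-reporter HCMV at MOI 1 PFU/cell, compounds at two doses. Luciferase measured 72 h post infection; normalized to buffer-only basal and Salinomycin (10uM) controls.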
# * marks the source's active call; other numbers are inactive results; ? = inconclusive; nt = not tested or not shown; ! = repeats disagree; [ ] = another dose, or the depositor's remark. An excerpt weighted towards active compounds, which were near 7.3% of everything screened. Unless noted, the call rests on the fitted dose curve; in most records, active means well fitted curve in the direction sought with a large enough effect; inconclusive means small, poorly fitted or top-dose-only effect, or another doubt; inactive means no such curve, though single readings can be large; an effect the other way counts as inactive or inconclusive. Unless noted, on the % scale 0 is the no-effect control and ±100 the full control effect.
SMILES,FMDV inh,AmpC inh detg,HCV inhibitor,AmpC inh no detg,HCMV antiviral
CCS(=O)(=O)NCc1c(C)ncc2c1CCN(C(=O)c1ccc(F)cc1)C2,-14.9%,nt,nt,nt,nt
CCN(CC)C(=O)c1ccc(NC(=O)CCn2nc(-c3ccc(C)cc3)c3ccccc3c2=O)cc1,?,23.6%,nt,nt,-65.4*
Nc1ccn(CC(=O)NCCCc2ccccc2)c(=O)n1,-2.3%,2.9%,-8.7%,-16.3%,-80.5*
Cc1c(C(=O)N/N=C/c2c(O)ccc3ccccc23)nnn1-c1nonc1N,-10.9%,-0.4%,?,-13.0%,-98.5*
Nc1nonc1-n1nnc(C(=O)N/N=C/c2ccncc2)c1-c1ccccc1,-17.3%,?,15.0%,-6.5%,-14.2
CC(C)(C)OC(=O)N1CCC(c2nnc(SCc3ccccc3)o2)CC1,-16.0%,-3.0%,nt,nt,0.4
Nc1nonc1-n1nnc(C(=O)N/N=C/c2cc(Br)ccc2O)c1CNc1ccccc1,-19.7%,-5.2%,10µM*,-45.0%,-92.7*
CCCCn1c(N)c(N(CCOC)C(=O)c2cccc(S(=O)(=O)N3CCCCCC3)c2)c(=O)[nH]c1=O,-16.3%,?,2.7%,-2.4%,-28.5
COc1cc(Br)cc(/C=N/NC(=O)Cc2ccc(C(F)(F)F)cc2[N+](=O)[O-])c1O,-22.8%,-2.5%,?,-21.6%,-102.1*
COC(=O)c1cc(Br)c(=O)n(CCN2CCCC2)c1,5.8%,?,0.6%,-19.4%,-89.9*
NC(=O)Nc1sc(-c2ccc(F)cc2)cc1C(N)=O,21.7%,nt,nt,nt,nt
CN1C(=O)c2ccccc2Sc2ccc(NC(=O)NCc3ccc(Cl)cc3)cc21,?,-5.0%,nt,nt,-89.3*
CCC(=O)N1CCCc2cc(S(=O)(=O)Nc3ccc(C)c(C)c3)ccc21,0.5%,3.9%,nt,nt,-17.2
CCCCNS(=O)(=O)c1cccc(NC(=O)[C@@H]2O[C@H](CO)[C@@H](O)[C@H]2O)c1,3.4%,nt,nt,nt,1.1
COc1ccc(N2CC(O)=C(c3n(C)c4ccccc4[n+]3C)C2=N)cc1,-5.1%,-14.1%,-15.8%,-8.6%,-81.1*
CCN(c1ccc(NC(=O)COC(=O)/C=C/c2cccs2)cc1)C(C)C,-12.5%,?,-14.6%,-22.1%[11.4 µM],?
COc1ccccc1C1=NOC(Cn2c(NCCCO)nc3c2c(=O)n(C)c(=O)n3C)C1 (stereo unspecified),-25.0%,-0.7%,19.0%,3.7%,33.1
O=C1C(=O)N(CCN2CCOCC2)C(c2ccncc2)/C1=C(/O)c1ccc2c(c1)OCO2 (stereo unspecified),10.1%,?,0.9%,-14.4%,12.3
Cc1ccc2[nH]c(=O)c(C3C(C#N)=C(N)Oc4c3ccc3cccnc43)cc2c1 (stereo unspecified),?,2.3%,10µM*,-18.6%,-92.0*
COc1ccc(NC(=O)c2cc(=O)c3cc(C)cc(C)c3o2)cc1,-9.6%,8.9%,nt,nt,-6.6
CC(c1ccco1)N(C(=O)c1cc(Cl)cc(Cl)c1)c1ccccn1 (stereo unspecified),14.7%,?,-24.9%,0.0%,-62.1*
COc1ccccc1N1CCN(CCCCN2C(=O)C3CCCN3C2=O)CC1 (stereo unspecified),2.5%,nt,11.9%,nt,16.6
COc1ccc2[nH]c3c(c2c1)CCN1C(=O)N([C@@H](C)C(=O)NCc2ccccc2OC)C(=O)[C@]31C,-27.2%,?,12.6µM*,32.8%,17.2
CCc1ccc2c(c1)C1(NN=C(c3ccc(C)cc3)S1)C(=O)N2 (stereo unspecified),-23.9%,-2.3%,10µM*,-38.5%,-100.9*
O=C(CCCOc1ccc(Cl)cc1Cl)N/N=C/c1ccccc1,-7.6%,-4.1%,-19.7%,-3.4%,-25.5
SMILES,FMDV inh,AmpC inh detg,HCV inhibitor,AmpC inh no detg,HCMV antiviral
Cc1cc2c(cc1C)-n1nnnc1C(N1CCN(c3ccccc3F)CC1)C(=O)N2 (stereo unspecified),-21.5%,nt,nt,nt,15.6
O=C(Nc1ccc(Cc2ccncc2)cc1)c1ccc(S(=O)(=O)N2CCCC2)cc1,15.8µM*,-10.2%,5.01µM*,2.7%,-87.1*
Fc1c(F)c(F)c(N/N=C/c2c[nH]c3ccccc23)c(F)c1F,6.7%,6.5%,?,-43.2%,-65.4*
Cn1c(=O)c2c(nc(Oc3ccc4c(c3)OCO4)n2Cc2ccc(F)cc2)n(C)c1=O,-3.8%,-10.3%,13.3%,-15.9%,-21.2
CC1CCc2c(sc3ncnc(SC(C)C(=O)NCC4CCCO4)c23)C1 (stereo unspecified),-20.8%,?,11.0%,150.7%,-2.8
O=C(O)CCC(=O)NNC(=O)COc1ccc(Cl)cc1Cl,9.6%,-5.6%,-22.3%,-12.8%,-78.6*
CN1c2ccccc2C(C)(C)[C@]12C=Cc1cc(O)ccc1O2,?,-5.5%,12.6µM*,-34.2%,?
COc1ccccc1CCn1cnc(Cc2cccc(F)c2)c1C(C)C,22.4µM*,nt,nt,nt,?
COc1ccc(-n2ncc3c(N4CCN(c5cc(C)ccc5C)CC4)ncnc32)cc1,?,-4.1%,11.2%,-8.4%,73.4
COc1ccc(S(=O)(=O)N2CCOC2CNC(=O)C(=O)NCCc2ccc(OC)c(OC)c2)cc1C (stereo unspecified),?,-10.0%,11.2µM*,77.9%,-39.0
Oc1cccc(/C=N/NC(=S)Nc2cccnc2)c1O,58.8%,-3.8%,?,31.6µM*,91.0
O=C(NCc1cccc(Cl)c1)c1cnn2c1NC(c1ccco1)CC2C(F)(F)F (stereo unspecified),?,-3.3%,?,-5.5%,-38.3
Cc1cc(NNC(=O)c2cccc(C(F)(F)F)c2)nc2c1c(C)nn2C,?,2.8%,4.47µM*,35.5%,?
CCOC(=O)c1c(C)[nH]c(C)c1S(=O)(=O)N1CCC(C(=O)Nc2ccc(OCC)cc2)CC1,-11.5%,-1.1%,nt,nt,-6.8
CCOc1cc(C(=S)N2CCOCC2)ccc1OC(=O)c1ccccc1,-13.9%,2.4%,11.8%,45.3%,-0.1
CNC(=O)/C(C#N)=C1/SC(Cc2ccc(F)cc2)C(=O)N1c1ccccc1 (stereo unspecified),-6.1%,8.8%,11.5%,3.7%,?
C=CCN(c1ccccc1OC)S(=O)(=O)c1ccc(Cl)c(C(=O)Nc2ccc(N3CCOCC3)cc2)c1,-6.2%,-12.1%,?,-7.8%[11.4 µM],-16.8
O=C(CSc1nnc2scc(-c3ccccc3)n12)Nc1nsc(-c2ccccc2)n1,31.6µM*,-1.1%,11.2µM*!,-32.9%,?
CN(C)CCCN1c2ccccc2Sc2ccccc21,?,-3.8%,-17.9%[8.37 µM],30.5%,?
O=C(NCc1ccccc1Cl)c1cc(=O)[nH]c2ccc(S(=O)(=O)N3CCCCC3)cc12,-12.1%,9.5%,nt,nt,16.6
CC1(C)Oc2ccc3ccc(=O)oc3c2[C@@H](O)[C@H]1O,-14.5%,2.7%,3.16µM*,-2.3%,-23.7
CC(=O)N1C(=O)NC2=C(C(=O)CCC2)C1c1cccc([N+](=O)[O-])c1 (stereo unspecified),0.3%,-1.9%,-1.6%,-23.7%,-4.8
O=C(Nc1ccc(Cn2cccn2)cc1)c1ccc(COc2cccc(Br)c2)cc1,-21.5%,?,10µM*,-14.2%,59.0
